Measurements: PubChem BioAssay AID1347131 (National Center for Advancing Translational Sciences (NCATS), 2019)
About 2,000 (0.49%) of roughly 410,000 compounds were called active. A call without a number means that no potency is given here. About 8% were inconclusive and are not listed. Calls follow the shape of the full dose curve; tested in HEK293 reporter line. The sample as a whole holds a higher share of actives than the screen did.

assay: qHTS Assay for Foot and Mouth Disease Virus Antivirals: Primary Screen against the MLPCN compound library; settings: FMDV antiviral cell-based qHTS; series mostly up to 57.9 µM; also: nearly all actives have a fitted effect of over 55% in size
Potency is read from the fitted curve at half-maximal effect.

Row | Compound | Potency
1 | CCCCCC(=O)N1CC2(CC(c3cccc(NC(=O)COc4ccc(Cl)cc4)c3)=NO2)C[C@@H]1C(N)=O (stereo not given in full) | 14.1 µM (active)
2 | Cc1ccc(S(=O)(=O)Cc2cc(F)c([N+](=O)[O-])cc2[N+](=O)[O-])cc1 | 15.8 µM (active)
3 | O=C(CSc1nc2ccccc2[nH]1)c1ccc(Cl)s1 | inactive
4 | Cc1ccc2[nH]c(C(=O)N3CCCCC3)cc2c1 | inactive
5 | COc1ccc(-c2cccc([C@H]3[C@@H]4C=CC[C@@H](C)[C@@H]4C(=O)N3Cc3ccccc3)c2)cc1 | inactive
6 | CCOc1cccc(C(=O)Nc2ccc(S(=O)(=O)N(Cc3ccccc3)c3ccccc3)cc2)c1 | inactive
7 | COCc1ccc(C(=O)Nc2cccc(S(=O)(=O)N(C)c3ccccc3)c2)cc1 | 15.8 µM (active)
8 | CCCOc1ccc(C(=O)Nc2ccc3oc(-c4cccc(Cl)c4Cl)nc3c2)cc1 | inactive
9 | CC(Sc1nc(C(F)(F)F)nc2ccccc12)C(=O)NC1CCCC1 (stereo not given) | inactive
10 | COc1ccc(-c2noc(CCCC(=O)NC3CCCC3)n2)cc1 | inactive
11 | Cc1cccc(/C(N)=N/OC(=O)c2ccc(Cl)cc2Cl)c1 | 20 µM (active)
12 | CNc1nc(-c2ccc3c(c2)CCN3S(=O)(=O)c2ccccc2)c(C)s1 | inactive
13 | CCn1c(SCCOc2ccc(Cl)cc2)nnc1-c1cccs1 | inactive
14 | CC[C@H]1c2[nH]c3ccc(C(C)C)cc3c2[C@@H]2CCN3C(=O)CCC[C@H]1[C@H]23 | inactive
15 | COc1cc(C(=O)Nc2ccccc2C(=O)Nc2ccccn2)cc(OC)c1OC | inactive
16 | O=C(CN1CCN(S(=O)(=O)c2cc(C(F)(F)F)ccc2Cl)CC1)N1CCc2ccccc2C1 | inactive
17 | O=C1c2cccnc2Oc2ccc(Cl)cc2N1Cc1ccc(F)cc1 | inactive
18 | Cc1oc(-c2ccc(Cl)cc2)nc1CN1CCCC(C(=O)NCCCN2CCCC2=O)C1 (stereo not given) | 7.94 µM (active)
19 | CCc1ccc(OCc2ccc(C(=O)O)o2)cc1 | 10 µM (active)
20 | O=C(COC(=O)/C=C/c1cccs1)Nc1ccc(Cl)cc1F | inactive
21 | Cc1ccc(OCC(=O)Nc2ccc3c(c2)nc(CCNC(=O)c2ccco2)n3C)cc1 | inactive
22 | CCOC1=C2CN(S(=O)(=O)c3ccc(C)cc3)[C@H](c3ccccc3)C[C@@H]2N(S(=O)(=O)c2ccc(C)cc2)[C@H](c2ccccc2)C1 | inactive
23 | CN(c1ccccc1)S(=O)(=O)c1ccc(Cl)c(C(=O)Nc2nc3ccccc3[nH]2)c1 | inactive
24 | Cc1cc(NC(=O)c2ccc3c(c2)OCO3)ccc1NC(=O)c1ccccc1 | inactive
25 | CC1(c2nnc(-c3ccncc3)o2)CC(c2ccc([N+](=O)[O-])cc2)=NO1 (stereo not given) | inactive

Row | Compound | Potency
26 | CC1=[N+](C)c2ccc3ccccc3c2C1(C)C | inactive
27 | O=C(COc1ccc(Br)cc1)N1CCN(c2ccccc2)CC1 | inactive
28 | O=C(O)C1C2C=CC(C2)C1C(=O)Nc1ccc2c(c1)OCCO2 (stereo not given) | inactive
29 | COc1cccc(N2CCN(c3c4c(nc5nncn35)CCC4)CC2)c1 | 14.1 µM (active)
30 | COc1ccc(NC(=O)CNC(=O)Cn2c(C)cc3ccccc3c2=O)cc1OC | inactive
31 | N#C/C(=C/c1ccc(N2CCOCC2)o1)c1nc2ccccc2[nH]1 | 8.91 µM (active)
32 | C/C(N)=C(/C#N)C(=O)CSc1nc2scc(-c3ccc(F)cc3)c2c(=O)n1C | inactive
33 | COc1ccc(C)cc1NC(=O)CN(C)S(=O)(=O)c1cc(C)ccc1OC | inactive
34 | O=C(NCc1ccccn1)c1ccccc1OCc1ccc(Cl)cc1Cl | inactive
35 | CCCCCc1nn2cc(-c3ccccc3)nc2s1 | 12.6 µM (active)
36 | CC(C)(C)c1ccc(C(=O)O/N=C(\N)c2ccccc2)cc1 | inactive
37 | Cc1ccc(S(=O)(=O)N(C)C)cc1NC(=O)COc1cccc(-n2cnnn2)c1 | inactive
38 | CCOC(=O)CC1(C)NC(C(=O)O)C(C)(C)S1 (stereo not given) | inactive
39 | CCCCCn1c(CCCNC(=O)c2cccc(C)c2)nc2ccccc21 | inactive
40 | Cc1sc2ncnc(NCC(c3ccco3)N3CCCC3)c2c1C (stereo not given) | inactive
41 | COc1ccc2oc(=O)c(C(=O)NCCc3c(C)[nH]c4ccc(C)cc34)cc2c1 | inactive
42 | COc1ccc(-c2cc(C(=O)N3CCCCC3)no2)cc1OC | inactive
43 | Cc1cccc(N2CCN(C(=O)CCS(=O)(=O)c3ccc4c(c3)oc(=O)n4C)CC2)c1C | inactive
44 | Nc1nc(COC(=O)CCC(=O)c2ccc(Cl)cc2)nc(Nc2ccccc2)n1 | inactive
45 | CC1CCC(C(C)C)C(OC(=O)Cn2c(-c3ccc(Br)cc3)[n+](C)c3ccccc32)C1 (stereo not given) | 15.8 µM (active)
46 | Cc1ccc(-c2cc(-c3ccccc3)cc(-c3ccccc3)[n+]2-c2ccccc2C(=O)O)cc1 | inactive
47 | O=C(Nc1ccccc1)Nc1ccc(O)c2ccccc12 | inactive
48 | Cc1cc(NC(=O)c2ccc(S(=O)(=O)N3CCc4ccccc43)cc2)no1 | inactive
49 | COc1cccc(N2CCN(C(=O)c3ccc4c(Cl)c5c(nc4c3)CCCC5)CC2)c1 | inactive
50 | CCCCCCCCCCC[N+](C)(C)CC/C=C1/c2ccccc2Sc2ccc(Cl)cc21 | inactive
